Hits are enriched below; roughly 4.3% of the tested compounds scored in any of these assays.
FAS-TE inh: FAS thioesterase domain inhibitors, primary screen, biochemical, fluorescence intensity, uHTS; recombinant FAS-TE, OMFH fluorogenic substrate, fluorescence endpoint; inhibition, % at 15 µM; 0.67% of 360,000 active; AID 602261, 2012;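 active means compounds whose normalised, plate-corrected inhibition of enzyme fluorescence in the single-dose primary screen is 50% or more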;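 further: 0% = DMSO with enzyme and 100% = substrate without enzyme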
Target sequence (P49327 whole entry, looked up, the tested form may be a part): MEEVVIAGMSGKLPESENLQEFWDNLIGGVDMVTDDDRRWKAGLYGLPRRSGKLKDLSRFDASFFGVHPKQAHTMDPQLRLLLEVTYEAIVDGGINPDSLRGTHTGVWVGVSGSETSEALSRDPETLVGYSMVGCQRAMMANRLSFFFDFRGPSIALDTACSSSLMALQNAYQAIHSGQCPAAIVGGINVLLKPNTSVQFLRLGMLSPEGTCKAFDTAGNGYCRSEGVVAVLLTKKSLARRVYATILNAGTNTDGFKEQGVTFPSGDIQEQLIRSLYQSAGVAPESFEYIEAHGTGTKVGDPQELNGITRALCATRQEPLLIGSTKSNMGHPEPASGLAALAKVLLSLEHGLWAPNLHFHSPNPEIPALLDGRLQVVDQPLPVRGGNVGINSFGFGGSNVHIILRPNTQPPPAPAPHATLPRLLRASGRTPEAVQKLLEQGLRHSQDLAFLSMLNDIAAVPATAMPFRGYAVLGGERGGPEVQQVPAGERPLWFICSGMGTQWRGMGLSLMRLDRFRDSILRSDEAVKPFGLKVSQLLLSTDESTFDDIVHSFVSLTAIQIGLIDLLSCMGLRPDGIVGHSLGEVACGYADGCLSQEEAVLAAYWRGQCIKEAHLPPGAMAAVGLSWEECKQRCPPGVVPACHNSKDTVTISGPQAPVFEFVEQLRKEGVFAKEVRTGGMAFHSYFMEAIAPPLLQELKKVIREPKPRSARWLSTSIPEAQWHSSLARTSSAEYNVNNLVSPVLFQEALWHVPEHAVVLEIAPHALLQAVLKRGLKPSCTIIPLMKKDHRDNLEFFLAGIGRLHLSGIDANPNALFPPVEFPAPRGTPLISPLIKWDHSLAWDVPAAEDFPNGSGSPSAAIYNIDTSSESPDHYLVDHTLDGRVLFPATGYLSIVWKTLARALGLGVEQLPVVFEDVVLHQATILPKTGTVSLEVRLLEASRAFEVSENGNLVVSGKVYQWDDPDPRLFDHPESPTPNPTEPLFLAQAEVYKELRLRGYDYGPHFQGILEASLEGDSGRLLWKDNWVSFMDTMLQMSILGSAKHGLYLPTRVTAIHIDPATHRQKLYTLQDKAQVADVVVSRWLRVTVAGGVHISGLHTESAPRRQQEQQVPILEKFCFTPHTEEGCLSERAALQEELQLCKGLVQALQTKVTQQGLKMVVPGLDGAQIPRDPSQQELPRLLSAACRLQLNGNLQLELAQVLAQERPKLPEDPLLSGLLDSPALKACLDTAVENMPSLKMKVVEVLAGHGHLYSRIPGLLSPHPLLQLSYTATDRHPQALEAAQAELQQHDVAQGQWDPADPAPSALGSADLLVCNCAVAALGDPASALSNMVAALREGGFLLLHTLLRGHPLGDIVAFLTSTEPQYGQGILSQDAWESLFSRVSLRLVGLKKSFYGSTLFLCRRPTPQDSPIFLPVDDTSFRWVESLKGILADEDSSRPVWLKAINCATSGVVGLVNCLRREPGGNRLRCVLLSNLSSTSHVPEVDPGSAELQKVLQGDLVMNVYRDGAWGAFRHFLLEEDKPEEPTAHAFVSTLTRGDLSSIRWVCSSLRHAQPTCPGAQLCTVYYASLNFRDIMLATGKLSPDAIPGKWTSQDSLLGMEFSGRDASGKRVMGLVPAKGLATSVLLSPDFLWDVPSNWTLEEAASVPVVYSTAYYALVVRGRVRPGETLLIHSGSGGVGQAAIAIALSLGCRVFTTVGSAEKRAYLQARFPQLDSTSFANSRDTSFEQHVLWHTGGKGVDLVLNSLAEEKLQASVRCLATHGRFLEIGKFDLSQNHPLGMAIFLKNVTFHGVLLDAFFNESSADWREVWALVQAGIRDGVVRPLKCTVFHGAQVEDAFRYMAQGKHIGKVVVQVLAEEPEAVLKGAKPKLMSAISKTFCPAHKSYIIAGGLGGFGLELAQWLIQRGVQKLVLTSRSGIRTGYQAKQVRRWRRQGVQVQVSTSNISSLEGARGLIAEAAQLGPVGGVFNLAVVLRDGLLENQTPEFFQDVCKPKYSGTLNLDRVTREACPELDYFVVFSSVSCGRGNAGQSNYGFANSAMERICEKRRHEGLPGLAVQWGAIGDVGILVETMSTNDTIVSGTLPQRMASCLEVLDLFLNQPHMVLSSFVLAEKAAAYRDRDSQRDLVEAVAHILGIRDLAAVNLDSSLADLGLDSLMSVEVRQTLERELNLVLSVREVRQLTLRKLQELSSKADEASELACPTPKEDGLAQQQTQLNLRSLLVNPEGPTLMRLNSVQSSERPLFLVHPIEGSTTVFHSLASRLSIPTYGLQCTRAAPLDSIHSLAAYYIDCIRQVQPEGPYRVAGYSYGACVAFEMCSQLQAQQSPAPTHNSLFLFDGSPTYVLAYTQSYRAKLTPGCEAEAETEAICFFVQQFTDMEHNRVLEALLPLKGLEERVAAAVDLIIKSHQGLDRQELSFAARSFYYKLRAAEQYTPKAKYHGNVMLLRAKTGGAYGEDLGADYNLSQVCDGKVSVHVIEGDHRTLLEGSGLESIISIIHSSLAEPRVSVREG
NadD block: inhibitors of S. aureus NadD, primary screen, biochemical, colorimetric, uHTS; purified NadD enzyme, colorimetric absorbance read-out; 0.78% of 360,000 active; AID 602399, 2012; inhibition, % at 20 µM; Nicotinate-nucleotide adenylyltransferase NadD (Staphylococcus aureus N315); in the data active means inhibition above about 26%
NR3A LBD binder: binders of NR3A ligand-binding domain, primary screen, biophysical, differential scanning fluorimetry, uHTS; Glutamate receptor ionotropic, NMDA 3A (GRIN3A) ligand-binding domain; NR3A LBD differential scanning fluorimetry, Tm shift; 0% = protein alone, 100% = glycine-bound protein; Tm shift relative to glycine control, % at 25 µM; 2.5% of 340,000 active;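 active means melting temperature shift of at least 10% of the positive control shift, at one fixed dose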
rCAG binder: binders of r(CAG) RNA repeats, primary screen, biochemical, fluorescence; 1.3% of 370,000 active; inhibition, % at 3 µM; r(CAG) RNA repeat, TO-PRO-1 dye displacement fluorescence;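 active means inhibition above the plate cutoff, the mean of all test compounds on that plate plus 3 SD, cut at about 35% in these data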;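 further: 0% = DMSO alone and 100% = 100 µM mitoxantrone as full dye displacement; higher means more dye released from RNA so lower well fluorescence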
Starred values were filed as active, the others as inactive; x = not tested or not shown.

SMILES	FAS-TE inh	NadD block	NR3A LBD binder	rCAG binder
COc1ccc(C)cc1Nc1nc(N)c2cc(OC)c(OC)cc2n1	-6	-10	0	x
COc1ccc2cc(CCNC(=O)c3cc4ccccc4o3)c(=O)[nH]c2c1	7	-1	21*	-6
CN(C)S(=O)(=O)n1cc(/C=C(\NC(=O)c2ccccc2)C(=O)NCCCN2CCOCC2)c2ccccc21	17	-10	0	0
O=S(=O)(c1ccc2[nH]c3c(c2c1)CCCC3)N1CCCCC1	17	5	-4	18
O=C(CSc1nnc(NC2CCCCC2)s1)Nc1ccc2c(c1)C(=O)c1ccccc1C2=O	14	46*	3	19
COc1cc(NC(=O)C2CCCN(S(=O)(=O)c3ccc(C)cc3)C2)cc(OC)c1 (centres undefined)	x	x	x	1
O=C(Nc1ccc2ccccc2c1)c1ccccc1O	3	-14	20*	6
CCOC(=O)C1=NOC(C(C)=O)(C(=O)N2CCOCC2)C1 (centres undefined)	x	x	x	2
Cc1ccc(NC(=O)c2ccc(S(=O)(=O)N3CCOCC3)cc2)cc1	-4	-4	1	1
O=C(Nc1cccc(Br)c1)c1ccn[nH]1	-14	-5	27*	-2
CC(C)Oc1ccc(S(=O)(=O)N2CCCCC2)cc1NC(=O)C1=COCCO1	11	-3	3	-3
COc1ccc(Cn2cc(CN3[C@@H](C)COc4cc(Br)ccc4S3(=O)=O)nn2)cc1	x	x	x	2
O=C(O)c1cccc(CN2C(=O)S/C(=C/c3cccc([N+](=O)[O-])c3)C2=O)c1	10	-1	5	7
COc1ccc(OC)c(S(=O)(=O)N/N=C\c2c[nH]c3ccccc23)c1	0	-1	32*	10
O=C(CCC(NC(=O)OCc1ccccc1)C(=O)OCc1ccccc1)NCC(=O)OCc1ccccc1 (centres undefined)	15	-3	12*	-6
COC(=O)c1sccc1NC(=O)Cc1ccc(Br)cc1	25	-5	12*	-5
Cc1ccc([N+](=O)[O-])cc1NC(=O)c1ccc(CSc2ccccc2)cc1	23	0	-19	2
COc1cc(NC(=S)NC(C)=O)ccc1NC(=O)C(C)C	-7	-7	11*	-2
O=C1CC(N2CCCN(Cc3ccccc3)CC2)=NC(=O)N1c1ccc(Br)cc1	x	x	x	7
CCOC(=O)CC[C@@]1(C(=O)OCC)C[C@@H](CC(=O)NCCCOC)C(=O)N2CCCC=C21	x	x	x	2
COc1ccc(Cn2c(C)cc(O)cc2=O)cc1	x	x	x	3
COc1ccccc1C(=O)Nc1ccccn1	-3	-3	1	-2
COc1cc2nc3n(c(=O)c2cc1OC)-c1cc2ccccc2cc1C(=O)NC3CC(C)C (centres undefined)	28	3	x	5
CC(C)NS(=O)(=O)c1ccc(OCC(=O)NCc2ccccc2)cc1	0	2	11*	-5
COc1ccc(CN(C)CC#Cc2ccccc2)c(OC)c1	x	x	x	-2
SMILES	FAS-TE inh	NadD block	NR3A LBD binder	rCAG binder
Cc1ccc2[nH]c(C(=O)N/N=C/c3ccc([N+](=O)[O-])cc3)c(C)c2c1	1	5	20*	7
O=C(N/N=C/c1cn(-c2ccccc2)nc1-c1cc2ccccc2o1)c1c[nH]c2ccccc12	15	16	20*	12
Cc1cc(C(=O)N/N=C2\CC(=O)c3ccccc32)c(C)n1-c1ccc(F)cc1	7	31*	-2	19
Cc1cccn2c(=O)c3cc(C#N)c(=NC(=O)c4ccncc4)n(CCCOC(C)C)c3nc12	-13	-3	1	2
Cc1cccc(NC(=O)CN2C(=O)N/C(=C/c3cc(C)n(C(C)C)c3C)C2=O)c1	4	34*	-4	12
CC(C)(C)n1nc2c(c1NC(=O)COc1ccc(Cl)cc1)CS(=O)(=O)C2	6	-2	0	-1
CCCc1ccc2c(C)cccc2n1	x	x	x	1
Cc1ccc(C(=O)Oc2cccc(-n3cnnn3)c2)cc1	31	-7	-4	1
COC(=O)C1CN(Cc2ccccc2)CCS(=O)(=O)N1Cc1ccc(OC)cc1 (centres undefined)	x	x	x	0
CCN(C(=O)[C@@H]1CC(=O)O[C@@H]1c1ccccc1)c1ccccc1	x	x	x	1
